Measured values as given in PubChem BioAssay (NCI).
The panel holds about 83,000 compounds, 20% with a hit somewhere; the sample as a whole holds those more often.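 Percent growth is the endpoint: 0 to 100 indicates growth inhibition (40 means 60% inhibition), 0 means no net growth, and negative values indicate cell death.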 Values without a mark were called inactive. Calls of active or inactive are those of the source. Rule for the calls: active = growth percent below 10; inactive = the rest.

Legend:
Experiment in all cases: NCI-60 one-dose screen, 48 h (100 = growth as untreated, 0 = no growth, -100 = all killed)
Conditions in all cases: 10 µM unless noted
RPMI-8226 leukemia = tested on: RPMI-8226 leukemia
OVCAR-8 ovarian = tested on: OVCAR-8 ovarian
OVCAR-5 ovarian = tested on: OVCAR-5 ovarian
OVCAR-4 ovarian = tested on: OVCAR-4 ovarian
SK-OV-3 ovarian = tested on: SK-OV-3 ovarian
IGROV1 ovarian = tested on: IGROV1 ovarian
OVCAR-3 ovarian = tested on: OVCAR-3 ovarian
HS 578T breast = tested on: HS 578T breast
NCI/ADR-RES ovarian = tested on: NCI/ADR-RES ovarian
T-47D breast = tested on: T-47D breast
MDA-MB-435 melanoma = tested on: MDA-MB-435 melanoma
SW-620 colon = tested on: SW-620 colon
MCF7 breast = tested on: MCF7 breast
HCT-116 colon = tested on: HCT-116 colon
HCC-2998 colon = tested on: HCC-2998 colon
KM12 colon = tested on: KM12 colon
MDA-MB-468 breast = tested on: MDA-MB-468 breast
SR leukemia = tested on: SR leukemia
BT-549 breast = tested on: BT-549 breast

Row | Compound | growth (RPMI-8226 leukemia) | growth (OVCAR-8 ovarian) | growth (OVCAR-5 ovarian) | growth (OVCAR-4 ovarian) [%] | growth (SK-OV-3 ovarian) | growth (IGROV1 ovarian) | growth (OVCAR-3 ovarian) | growth (HS 578T breast) | growth (NCI/ADR-RES ovarian) | growth (T-47D breast) | growth (MDA-MB-435 melanoma) | growth (SW-620 colon) | growth (MCF7 breast) | growth (HCT-116 colon) | growth (HCC-2998 colon) | growth (KM12 colon) | growth (MDA-MB-468 breast) | growth (SR leukemia) | growth (BT-549 breast)
1 | O=C(NNc1nc2cc(F)ccc2n2c(C(=O)N3CCN(C4CC4)CC3)ccc12)c1ncccn1 | 25.1% | 22.1% | 38.4% | 29.5 | 22.1% | 30.4% | 57.7% | 66.5% | 16.6% | 27.3% | 41.2% | 34.6% | 15.3% | 20.5% | 63.8% | 35.7% | 14.1% |  | 
2 | N#Cc1ccc(/C=N/NC(=O)c2[nH]c3ccc(Br)cc3c2-c2ccccc2)o1 |  | -21.9% (active) | 15.9% | 35 | 44% | 13.9% | 14.6% |  | -40.9% (active) | 23.8% |  |  | 7.95% (active) | 1.43% (active) | -30.9% (active) | 6.36% (active) | -13.6% (active) | 4.35% (active) | -7.06% (active)
3 | COc1cc2c(c(OC)c1OC)C(=O)CC(c1cccc(NC(=O)c3cc(N)ccc3Cl)c1)O2 (stereo not given) | 40.2% | 18.8% | 100% | 52.7 | 65.6% | 72.9% | 33.8% | 80.6% | 20.5% | 35.4% | -41.3% (active) | 37.4% | 14% | 34.7% | 95.7% | 49.2% | 5.35% (active) |  | 23.3%
4 | NC(=S)Nc1cccc(NC(N)=S)c1 | 109% | 94% | 104% | 94.6 | 126% | 97.5% | 88.5% | 105% | 97.6% | 86.8% | 97.3% | 107% | 91.7% | 107% | 117% | 87.6% | 86.5% |  | 115%
5 | Cc1c(C(=O)NNC(=O)c2ccc(Cl)cc2)nnn1-c1ccc(Cl)cc1 |  | 104% | 93.6% | 92.4 | 82.3% | 106% | 114% |  | 91.3% | 89.9% | 98.5% |  | 81.2% | 85.3% | 109% | 101% | 89.4% | 84.4% | 94.1%
6 | COc1ccc2c(c1)c(-c1cc3nc(-c4cn(C)c5ncccc45)cc(N)n3n1)cn2C |  | -41.5% (active) | -7.9% (active) |  | -57% (active) | -58.1% (active) | -12.4% (active) | -26.8% (active) |  | -48.5% (active) | -62.4% (active) | -70.4% (active) |  | -89% (active) | -100% (active) | -69.3% (active) | -89.6% (active) | -19.3% (active) | -84.7% (active)
7 | C=C1CC[C@@H]2[C@]3(C)COC(c4cn(-c5ccccc5)nc4-c4cccc([N+](=O)[O-])c4)O[C@@H]3CC[C@@]2(C)[C@@H]1C/C=C1/C(=O)OC[C@H]1O (stereo not given in full) |  | -38.1% (active) | -24.1% (active) | 14 | 93% | -25% (active) | 15.1% |  | -42.6% (active) | -42.4% (active) | -26.4% (active) |  | 2.33% (active) | -13.7% (active) | -86% (active) | 7.66% (active) | -69.7% (active) | -16.7% (active) | -55.9% (active)
8 | COc1ccc(C(=O)/C=C/c2cccc3ccccc23)cc1S(N)(=O)=O | -10.6% (active) | -13.6% (active) | 1.13% (active) | 43.5 | 44.7% | 38.7% | -50.7% (active) | 55.2% | 15.1% | -2.6% (active) | 5.32% (active) | -16.1% (active) | -60.3% (active) | -91.9% (active) | -70.2% (active) | -61.2% (active) | -55.7% (active) |  | 
9 | COCOc1cc2c(=O)c(C)c(C(=O)N[C@@H](Cc3ccccc3)C(O)C(=O)NCc3ccccc3)oc2cc1OC (stereo not given in full) | 67.3% | 2.29% (active) | 92.5% | 28.2 | 22.8% | 57.6% | 65.4% | 9.01% (active) | 88% | 40.7% | 11.2% | 31.1% | 17.3% | -10.4% (active) | 57.3% | -32.6% (active) | 13.9% |  | -35.5% (active)
